# Experimental data taken from PubChem BioAssay (NCATS).
# Inconclusive results are not listed. Values without a mark were called inactive. Calls of active or inactive are those of the source. The call rests on the fitted dose curve; in most records, active means well fitted cell-killing curve with a large enough effect; inconclusive means small, poorly fitted or top-dose-only effect, or effect the other way; inactive means no such curve, though single readings can be large or run the other way.
# Assay: Viability qHTS for spleen associated tyrosine kinase inhibitor (SYKi) drug resistant MV4-11 cells (AID 1963824); further: nearly all actives have a fitted effect of over 35% in size
# Conditions: SYKi-resistant MV4-11 viability, CellTiter-Glo, 72 h; series mostly up to 45 µM; viability, % of control: at the top concentration
# In short: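 CellTiter-Glo luminescence, read 10 min after reagent addition, reports viability after a 72 hr compound exposure. Cells are an MV4-11 line made resistant to SYK inhibition, seeded at 500 per well onto compound-containing plates.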
# Potency means the concentration at half of the fitted maximal effect.
Structure (SMILES),"viability, % of control",Potency
O=C(CCl)c1ccc(Cl)cc1Cl,82.5%,
CCN(Cc1ccc(Cl)nc1)/C(=C/[N+](=O)[O-])NC,103%,
CN1CCC(O)(c2ccc(F)cc2)C(C(=O)c2ccc(F)cc2)C1 (configuration not stated),104%,
C[C@@H]1CC[C@@]2(OC1)O[C@H]1C[C@H]3[C@@H]4CC=C5C[C@@H](O[C@@H]6O[C@H](CO)[C@@H](O[C@@H]7O[C@@H](C)[C@H](O)[C@@H](O)[C@H]7O)[C@H](O)[C@H]6O[C@@H]6O[C@@H](C)[C@H](O)[C@@H](O)[C@H]6O)CC[C@]5(C)[C@H]4CC[C@]3(C)[C@H]1[C@@H]2C,,1.66 µM (active)
CC(C)(C)c1ccc(O)cc1,81.3%,
CO/C1=C/C(C)=C\[C@@H](C)[C@@H](O)[C@@H](C)C/C(C)=C\C=C/[C@H](OC)[C@@H]([C@@H](C)[C@@H](O)[C@H](C)[C@@]2(O)C[C@@H](O)[C@H](C)[C@@H](C(C)C)O2)OC1=O,,0.0221 µM (active)
Clc1cccc(N2CCNCC2)c1,88.2%,
CCNc1nc(Cl)nc(NCC)n1,102%,
Cc1[nH]ncc1-c1cc2nc([C@@H]3CC4CCN3CC4)[nH]c(=O)c2s1,,4.17 µM (active)
CN1C(=O)NC(=O)C(C)(C2=CCCCC2)C1=O (configuration not stated),75.1%,
O=C(N/N=C/c1ccc([N+](=O)[O-])o1)c1cc([N+](=O)[O-])cc([N+](=O)[O-])c1O,86.7%,
C[C@@H](C1CC[C@@]2(O)C3=CC(=O)[C@@H]4C[C@@H](O)[C@@H](O)C[C@]4(C)[C@H]3CC[C@]12C)[C@H](O)CCC(C)(C)O (some centres not stated),80.4%,
